Data published in the supplement of paper PMC6555819.

Assays:
Experiment in all cases: PBM binding z-score (relative to random genomic background probes); higher = stronger binding; sequences stand for … in GC…GCGATTGACAGCGTAGAATGAAGG
[1] = system: PPARg:RXRa DBDmut IVT, anti-RXR (DBD mutation: RXRa K156A/R161A, NR concentration 270 nM, RXRa partner concentration 90 nM)
Outline: (§1)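 Each nuclear receptor dimer, without ligand, was incubated for 1 h on custom Agilent 4×180K protein-binding microarrays. Binding was detected with antibodies against each partner (one per run), and scanned fluorescence was regression-normalized. The binding z-scores are referenced to random human genomic background probes.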

[2] = system: PPARg:RXRa IVT, anti-PPARg (NR concentration 270 nM, RXRa partner concentration 90 nM)
Outline: as §1

[3] = system: PPARg DBDmut:RXRa IVT, anti-PPARg (DBD mutation: PPARg1 K132A/R137A, NR concentration 270 nM, RXRa partner concentration 90 nM)
Outline: as §1

[4] = system: PPARg DBDmut IVT, anti-PPARg (DBD mutation: PPARg1 K132A/R137A, NR concentration 270 nM)
Outline: as §1

[5] = system: PPARg homodimer (NR concentration 180 nM)
Outline: as §1

[6] = system: PXR:RXRa (NR concentration 270 nM, RXRa partner concentration 90 nM)
Outline: as §1

[7] = system: PXR homodimer (NR concentration 270 nM)
Outline: as §1

[8] = system: RARa:RXR (NR concentration 270 nM, RXRa partner concentration 90 nM)
Outline: as §1

[9] = system: RARa homodimer (NR concentration 270 nM)
Outline: as §1

[10] = system: RARb:RXRa (NR concentration 270 nM, RXRa partner concentration 90 nM)
Outline: as §1

[11] = system: RARb homodimer (NR concentration 270 nM)
Outline: as §1

[12] = system: RARg:RXRa (NR concentration 270 nM, RXRa partner concentration 90 nM)
Outline: as §1

[13] = system: RARg homodimer (NR concentration 270 nM)
Outline: as §1

[14] = system: RXRa DBDmut IVT, anti-RXR (DBD mutation: RXRa K156A/R161A, NR concentration 90 nM)
Outline: as §1

[15] = system: RXRa homodimer (NR concentration 180 nM)
Outline: as §1

[16] = system: THRa:RXRa (NR concentration 90 nM, RXRa partner concentration 90 nM)
Outline: as §1

[17] = system: THRa homodimer (NR concentration 90 nM)
Outline: as §1

[18] = system: VDR homodimer (NR concentration 270 nM)
Outline: as §1

Sequence | PBM binding z-score [1] | PBM binding z-score [2] | PBM binding z-score [3] | PBM binding z-score [4] | PBM binding z-score [5] | PBM binding z-score [6] | PBM binding z-score [7] | PBM binding z-score [8] | PBM binding z-score [9] | PBM binding z-score [10] | PBM binding z-score [11] | PBM binding z-score [12] | PBM binding z-score [13] | PBM binding z-score [14] | PBM binding z-score [15] | PBM binding z-score [16] | PBM binding z-score [17] | PBM binding z-score [18]
CAAACTAGGTCAAGAGTTCAAAGTCCGCTTCCCG | 8.53 | 8.57 | 5.05 | 5.84 | 7.86 | 6.27 | 10.5 | 6.61 | 2.65 | 4.74 | 4.97 | 7.16 | 6.48 | 3.87 | 5.58 | 3.33 | 1.28 | 7.25
CTTGCTAGGTCATGGTCAGCTAATCTACAGTATG | 4.97 | 4.72 | 0.897 | 0.605 | 1.37 | 1.45 | -0.306 | 2.48 | 0.17 | 3.66 | 3.07 | 3.94 | 4.57 | 1.95 | 2.77 | 2.96 | 1.27 | 0.195
CCTAATGGGCCAAGGTCATTGATCAGTCAAAGCA | 2.35 | 2.59 | -0.175 | -0.521 | 2.49 | 3.83 | 1.87 | 3.77 | 0.774 | 3.59 | 3.46 | 3.94 | 3.82 | 1.91 | 3.73 | 3.4 | 2.52 | 3.34
ATCTCGAGGTAAGACTCAGTTCAGTGAAGAACGC | -0.399 | 0.378 | 0.239 | 0.502 | 0.135 | 1.38 | 0.899 | 0.133 | -0.44 | 0.228 | 0.343 | 0.254 | 0.121 | 0.0712 | -0.00615 | 1.24 | 0.382 | 1.13
TCATATAGGTAATACAGGTGAAACTCGGCATCTA | 4.14 | 3.73 | 1.2 | 0.856 | 1.01 | 0.879 | 0.269 | 1.17 | 1.3 | 0.809 | 0.77 | 0.826 | 0.818 | 1.45 | 1.1 | 1.23 | 0.391 | 0.169
GCGACTGGGGCAAAGCAGGTTAACATAAGGTTGG | 4.62 | 3.42 | -0.747 | -0.874 | 0.353 | 0.721 | -0.496 | 1.1 | -0.822 | 1.05 | 1.27 | 0.386 | 0.747 | -0.0641 | 0.513 | 3.19 | 0.0848 | -0.0745
GATACAGGGTCAGCTAGATGCCAGAGTATGGAAA | 1.35 | 2.42 | 0.251 | 0.266 | 3.16 | 2.14 | -0.221 | 3.4 | 0.348 | 3.98 | 2.84 | 4.95 | 4.12 | 1.23 | 4.38 | 2.87 | 0.0826 | 0.494
TCTTGAAGATCAAAGGTTAAGAAAGCCGAAGCCT | 1.75 | 1.72 | 0.267 | 0.871 | 1.22 | 2.3 | 0.147 | 3.49 | 0.254 | 2.07 | 1.32 | 2.04 | 0.685 | 0.731 | 3.74 | 1.37 | -0.659 | -0.364
GTACCAAGGTGAAAAGGTCGTTGATGAGTAGGCG | 1.77 | 2.85 | 0.246 | -0.0504 | 2.35 | 2.73 | 0.862 | 3.71 | 0.82 | 3.35 | 3.49 | 4.66 | 2.59 | 0.369 | 3.57 | 2.58 | 0.7 | 1.7
TTACTAAGGTGAAAGGTCGTTGATGCACGCCTTG | 4.24 | 5.63 | 1.41 | 1.35 | 2.47 | 4.61 | 0.84 | 6.79 | 0.463 | 3.51 | 3.02 | 4.74 | 2.37 | 1.45 | 6.58 | 4 | 2.17 | 1.78
CCTTACGGGTCACGAGGTTATCGCACGACGAGCG | 4.34 | 5.24 | 1.36 | 0.803 | 3.23 | 4.75 | 0.615 | 6.45 | 0.798 | 4.5 | 4.01 | 6.31 | 5.55 | 1.96 | 7.47 | 3.72 | 1.12 | 2.04
TCTAGCTGGCCAGAGGGTCACTCAAGAGGTACGG | 0.731 | -0.216 | -1.57 | -1.05 | 0.244 | 1.38 | -0.401 | 1.83 | -0.851 | 1.73 | 2.27 | 2.07 | 1.43 | -0.123 | 2.18 | 1.48 | -0.56 | 0.32
CCTGACGGGTCACGAGGTTATAGCACGACGAGCG | 2.13 | 3.75 | 0.388 | 0.539 | 3.04 | 4.13 | 0.0429 | 5.48 | 1.05 | 4.32 | 3.55 | 5.83 | 5.33 | 1.42 | 6.19 | 3.3 | 1.14 | 1.87
CCGAGTAGGTTATGGGGGATTCAGGCAACGGTGA | 4.03 | 3.95 | 3.42 | 4.43 | 2.01 | 1.17 | 1.05 | 1.26 | 1.69 | 1.33 | 1.28 | 1.3 | 1.08 | 0.281 | 0.959 | 1.58 | 1.7 | 1.12
ATCTCTAGGTAACCAAGTTAAGTGAATGCCGAAC | 3.43 | 2.78 | 0.758 | 1.07 | 0.347 | 0.282 | 0.739 | 0.368 | 1.13 | 0.317 | 0.215 | 0.245 | 0.306 | -0.119 | 0.154 | 0.825 | 0.542 | -0.108
